Measured values published in article PMC7862700, “An all-to-all approach to the identification of sequence-specific readers for epigenetic DNA modifications on cytosine”.

Experiments:
Test in all cases: DAPPL (digital affinity profiling via proximity ligation, sequencing); 10 mM Tris-HCl pH 7.5, 50 mM NaCl, 1 mM DTT, 4% glycerol, room temperature, 30 min; GST-TFs on glutathione beads, 16-mer random dsDNA library, 0.1% formaldehyde crosslink after washing; high values mean tight binding
FLI1 = target: T1, FLI1 (Homo sapiens, UniProt Q01543 1-452); conditions: protein: recombinant; tags: N-terminal GST; dsDNA, one strand shown
T1 sequence: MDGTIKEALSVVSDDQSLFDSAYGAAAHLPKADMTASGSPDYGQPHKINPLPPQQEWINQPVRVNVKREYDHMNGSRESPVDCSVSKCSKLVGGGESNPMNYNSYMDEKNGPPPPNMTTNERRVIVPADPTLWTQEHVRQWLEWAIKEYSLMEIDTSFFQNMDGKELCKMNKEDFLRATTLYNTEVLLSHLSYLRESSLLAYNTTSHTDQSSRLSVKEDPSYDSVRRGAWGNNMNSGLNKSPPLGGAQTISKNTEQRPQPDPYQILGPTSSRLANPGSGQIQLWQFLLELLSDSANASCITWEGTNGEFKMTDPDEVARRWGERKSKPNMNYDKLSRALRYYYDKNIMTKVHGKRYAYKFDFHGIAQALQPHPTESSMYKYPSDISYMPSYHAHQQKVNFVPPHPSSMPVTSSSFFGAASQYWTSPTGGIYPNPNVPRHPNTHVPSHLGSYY
How it was run: (§1)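 Binding signal is given per hexamer as its read frequency for a factor divided by its frequency in the tag-only sample. GST-fused human transcription factors were expressed in yeast, captured on glutathione beads, barcoded with DNA and pooled with that sample, then incubated with 200 nmole of a 16-mer random double-stranded DNA library in Tris/NaCl/DTT/glycerol buffer for 30 min at room temperature. The pools were then washed, crosslinked, proximity-ligated, amplified by PCR and sequenced on an Illumina NextSeq500.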

ELK1 = target: T2, ELK1 (Homo sapiens, UniProt P19419 1-428); conditions: protein: recombinant; tags: N-terminal GST; dsDNA, one strand shown
T2 sequence: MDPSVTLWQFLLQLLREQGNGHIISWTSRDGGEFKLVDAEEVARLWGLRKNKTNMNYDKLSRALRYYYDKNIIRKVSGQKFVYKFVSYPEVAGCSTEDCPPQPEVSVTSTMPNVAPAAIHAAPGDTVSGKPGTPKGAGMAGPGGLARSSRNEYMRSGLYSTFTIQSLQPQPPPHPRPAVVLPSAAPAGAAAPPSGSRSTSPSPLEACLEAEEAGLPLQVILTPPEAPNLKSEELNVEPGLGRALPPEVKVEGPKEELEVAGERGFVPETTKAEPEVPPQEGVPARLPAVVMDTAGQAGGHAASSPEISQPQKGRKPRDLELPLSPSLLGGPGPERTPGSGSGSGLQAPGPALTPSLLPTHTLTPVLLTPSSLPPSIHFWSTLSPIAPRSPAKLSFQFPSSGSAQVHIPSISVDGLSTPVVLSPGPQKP
How it was run: as §1

GABPA = target: T3, GABPA (Homo sapiens, UniProt Q06546 1-454); conditions: protein: recombinant; tags: N-terminal GST; dsDNA, one strand shown
T3 sequence: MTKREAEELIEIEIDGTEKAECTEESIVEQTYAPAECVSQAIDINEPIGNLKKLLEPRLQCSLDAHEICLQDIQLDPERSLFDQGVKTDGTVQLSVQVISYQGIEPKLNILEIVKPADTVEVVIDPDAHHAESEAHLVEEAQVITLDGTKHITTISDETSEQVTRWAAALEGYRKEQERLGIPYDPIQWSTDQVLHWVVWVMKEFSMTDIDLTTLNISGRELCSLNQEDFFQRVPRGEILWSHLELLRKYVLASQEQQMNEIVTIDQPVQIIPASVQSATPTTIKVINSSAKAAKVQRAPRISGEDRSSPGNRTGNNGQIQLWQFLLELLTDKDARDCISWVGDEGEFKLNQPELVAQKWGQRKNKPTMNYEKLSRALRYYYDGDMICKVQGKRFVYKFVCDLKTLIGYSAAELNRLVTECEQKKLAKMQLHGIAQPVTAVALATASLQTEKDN
How it was run: as §1

ERG = target: T4, ERG (Homo sapiens, UniProt P11308 1-479); conditions: protein: recombinant; tags: N-terminal GST; dsDNA, one strand shown
T4 sequence: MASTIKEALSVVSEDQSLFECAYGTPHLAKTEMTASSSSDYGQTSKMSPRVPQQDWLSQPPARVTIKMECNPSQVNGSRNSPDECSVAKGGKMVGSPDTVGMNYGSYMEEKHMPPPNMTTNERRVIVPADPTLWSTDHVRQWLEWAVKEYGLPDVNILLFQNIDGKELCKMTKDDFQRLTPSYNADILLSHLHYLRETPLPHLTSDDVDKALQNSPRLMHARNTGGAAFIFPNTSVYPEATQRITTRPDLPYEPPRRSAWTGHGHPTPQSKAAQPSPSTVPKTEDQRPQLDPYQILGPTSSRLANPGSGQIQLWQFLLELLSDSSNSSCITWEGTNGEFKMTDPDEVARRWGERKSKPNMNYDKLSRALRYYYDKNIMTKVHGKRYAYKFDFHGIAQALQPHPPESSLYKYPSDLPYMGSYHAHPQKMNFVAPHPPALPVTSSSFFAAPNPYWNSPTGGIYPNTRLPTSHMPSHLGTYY
How it was run: as §1

ELF1 = ELF1 (Homo sapiens, UniProt P32519 1-619); conditions: protein: recombinant; tags: N-terminal GST; dsDNA, one strand shown
How it was run: as §1

EHF = target: T5, EHF (Homo sapiens, UniProt Q9NZC4 1-300); conditions: protein: recombinant; tags: N-terminal GST; dsDNA, one strand shown
T5 sequence: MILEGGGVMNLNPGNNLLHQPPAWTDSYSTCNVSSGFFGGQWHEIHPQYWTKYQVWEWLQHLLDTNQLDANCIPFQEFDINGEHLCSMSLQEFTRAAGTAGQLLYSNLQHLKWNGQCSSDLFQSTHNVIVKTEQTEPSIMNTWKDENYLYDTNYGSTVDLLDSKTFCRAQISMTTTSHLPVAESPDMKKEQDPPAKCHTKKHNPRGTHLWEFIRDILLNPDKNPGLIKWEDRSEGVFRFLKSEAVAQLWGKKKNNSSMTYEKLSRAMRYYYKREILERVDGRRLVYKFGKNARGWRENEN
How it was run: as §1

SPI1 = SPI1 (Homo sapiens, UniProt P17947 1-270); conditions: protein: recombinant; tags: N-terminal GST; dsDNA, one strand shown
How it was run: as §1

SPIB = SPIB (Homo sapiens, UniProt Q01892 1-262); conditions: protein: recombinant; tags: N-terminal GST; dsDNA, one strand shown
How it was run: as §1

ELK3 = target: T6, ELK3 (Homo sapiens, UniProt P41970 1-407); conditions: protein: recombinant; tags: N-terminal GST; dsDNA, one strand shown
T6 sequence: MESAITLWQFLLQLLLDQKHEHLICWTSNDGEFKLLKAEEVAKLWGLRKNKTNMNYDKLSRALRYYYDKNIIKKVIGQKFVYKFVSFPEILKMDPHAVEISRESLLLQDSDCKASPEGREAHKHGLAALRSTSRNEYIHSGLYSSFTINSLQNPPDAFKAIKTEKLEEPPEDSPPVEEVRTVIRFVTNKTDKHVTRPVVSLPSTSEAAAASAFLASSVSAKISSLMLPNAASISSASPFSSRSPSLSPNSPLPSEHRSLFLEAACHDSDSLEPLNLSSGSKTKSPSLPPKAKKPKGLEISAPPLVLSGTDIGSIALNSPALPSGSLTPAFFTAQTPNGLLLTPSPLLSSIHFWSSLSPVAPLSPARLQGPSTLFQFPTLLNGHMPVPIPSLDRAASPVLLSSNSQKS
How it was run: as §1

FEV = target: T7, FEV (Homo sapiens, UniProt Q99581 1-238); conditions: protein: recombinant; tags: N-terminal GST; dsDNA, one strand shown
T7 sequence: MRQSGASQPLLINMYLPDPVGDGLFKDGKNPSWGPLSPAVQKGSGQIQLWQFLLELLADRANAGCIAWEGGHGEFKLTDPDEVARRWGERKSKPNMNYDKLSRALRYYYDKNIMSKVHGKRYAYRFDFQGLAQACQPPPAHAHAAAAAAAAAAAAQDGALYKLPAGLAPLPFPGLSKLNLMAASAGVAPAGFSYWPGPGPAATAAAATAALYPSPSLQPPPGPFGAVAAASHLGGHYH
How it was run: as §1

ETV5 = ETV5 (Homo sapiens, UniProt P41161 1-510); conditions: protein: recombinant; tags: N-terminal GST; dsDNA, one strand shown
How it was run: as §1

HSF1 = HSF1 (Homo sapiens, UniProt Q00613 1-529); conditions: protein: recombinant; tags: N-terminal GST; chain copies: 3; dsDNA, one strand shown
How it was run: as §1

SPIC = target: T8, SPIC (Homo sapiens, UniProt Q8N5J4 1-248); conditions: protein: recombinant; tags: N-terminal GST; dsDNA, one strand shown
T8 sequence: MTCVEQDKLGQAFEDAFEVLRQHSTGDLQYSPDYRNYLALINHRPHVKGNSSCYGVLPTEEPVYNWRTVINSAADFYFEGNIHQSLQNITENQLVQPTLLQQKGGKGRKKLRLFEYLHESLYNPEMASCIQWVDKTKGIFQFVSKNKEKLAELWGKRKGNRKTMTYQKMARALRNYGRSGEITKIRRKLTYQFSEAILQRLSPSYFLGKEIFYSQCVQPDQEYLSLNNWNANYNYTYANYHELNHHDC
How it was run: as §1

ELF4 = ELF4 (Homo sapiens, UniProt Q99607 1-663); conditions: protein: recombinant; tags: N-terminal GST; dsDNA, one strand shown
How it was run: as §1

ELK4 = target: T9, ELK4 (Homo sapiens, UniProt P28324-2 1-405); conditions: protein: recombinant; tags: N-terminal GST; dsDNA, one strand shown
T9 sequence: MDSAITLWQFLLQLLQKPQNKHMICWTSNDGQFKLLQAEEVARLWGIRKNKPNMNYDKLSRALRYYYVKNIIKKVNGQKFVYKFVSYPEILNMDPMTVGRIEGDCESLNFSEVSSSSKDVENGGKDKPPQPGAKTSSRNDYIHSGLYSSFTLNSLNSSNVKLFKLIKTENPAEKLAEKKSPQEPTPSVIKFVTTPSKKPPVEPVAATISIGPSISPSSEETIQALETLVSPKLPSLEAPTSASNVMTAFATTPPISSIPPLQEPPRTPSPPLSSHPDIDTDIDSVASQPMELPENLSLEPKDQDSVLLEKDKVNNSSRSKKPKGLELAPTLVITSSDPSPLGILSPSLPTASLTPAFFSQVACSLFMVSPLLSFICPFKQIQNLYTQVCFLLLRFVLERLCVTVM
How it was run: as §1

ETV2 = target: T10, ETV2 (Homo sapiens, UniProt O00321 1-342); conditions: protein: recombinant; tags: N-terminal GST; dsDNA, one strand shown
T10 sequence: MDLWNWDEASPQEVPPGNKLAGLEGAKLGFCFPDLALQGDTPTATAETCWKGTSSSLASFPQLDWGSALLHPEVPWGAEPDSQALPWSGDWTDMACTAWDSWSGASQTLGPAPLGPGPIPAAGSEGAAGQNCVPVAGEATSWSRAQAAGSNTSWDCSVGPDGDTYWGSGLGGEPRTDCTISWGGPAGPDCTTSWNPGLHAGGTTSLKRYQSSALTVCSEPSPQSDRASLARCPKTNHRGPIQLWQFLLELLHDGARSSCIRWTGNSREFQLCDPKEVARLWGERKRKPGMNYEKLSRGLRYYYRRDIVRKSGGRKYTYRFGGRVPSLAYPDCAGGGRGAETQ
How it was run: as §1

ELF3 = target: T11, ELF3 (Homo sapiens, UniProt P78545 1-371); conditions: protein: recombinant; tags: N-terminal GST; dsDNA, one strand shown
T11 sequence: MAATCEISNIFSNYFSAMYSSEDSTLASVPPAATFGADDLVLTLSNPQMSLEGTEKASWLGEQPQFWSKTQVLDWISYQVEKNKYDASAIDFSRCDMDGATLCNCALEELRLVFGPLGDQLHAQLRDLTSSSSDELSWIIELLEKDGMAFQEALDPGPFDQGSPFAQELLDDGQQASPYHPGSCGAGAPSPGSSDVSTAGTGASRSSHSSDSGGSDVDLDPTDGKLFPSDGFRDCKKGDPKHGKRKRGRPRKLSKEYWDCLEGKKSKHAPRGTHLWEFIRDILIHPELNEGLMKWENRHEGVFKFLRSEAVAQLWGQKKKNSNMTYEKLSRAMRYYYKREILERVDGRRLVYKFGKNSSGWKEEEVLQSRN
How it was run: as §1

CRX = CRX (Homo sapiens, UniProt O43186 1-299); conditions: protein: recombinant; tags: N-terminal GST; dsDNA, one strand shown
How it was run: as §1

ETV1 = ETV1 (Homo sapiens, UniProt P50549 1-477); conditions: protein: recombinant; tags: N-terminal GST; dsDNA, one strand shown
How it was run: as §1

Sequence of ETV1 (P50549 whole entry): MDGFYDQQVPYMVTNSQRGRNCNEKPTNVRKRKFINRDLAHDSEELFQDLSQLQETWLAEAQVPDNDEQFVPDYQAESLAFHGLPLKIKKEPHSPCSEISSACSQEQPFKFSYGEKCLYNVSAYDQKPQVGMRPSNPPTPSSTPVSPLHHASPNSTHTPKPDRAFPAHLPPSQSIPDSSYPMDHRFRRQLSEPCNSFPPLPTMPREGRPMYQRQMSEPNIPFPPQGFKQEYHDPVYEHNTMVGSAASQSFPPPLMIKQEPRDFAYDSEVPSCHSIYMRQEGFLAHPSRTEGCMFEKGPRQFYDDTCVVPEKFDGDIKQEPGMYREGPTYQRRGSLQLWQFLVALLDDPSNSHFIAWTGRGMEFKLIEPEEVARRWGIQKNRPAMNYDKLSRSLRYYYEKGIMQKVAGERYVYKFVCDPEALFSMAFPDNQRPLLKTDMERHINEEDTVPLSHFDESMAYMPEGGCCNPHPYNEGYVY
Sequence of HSF1 (Q00613 whole entry): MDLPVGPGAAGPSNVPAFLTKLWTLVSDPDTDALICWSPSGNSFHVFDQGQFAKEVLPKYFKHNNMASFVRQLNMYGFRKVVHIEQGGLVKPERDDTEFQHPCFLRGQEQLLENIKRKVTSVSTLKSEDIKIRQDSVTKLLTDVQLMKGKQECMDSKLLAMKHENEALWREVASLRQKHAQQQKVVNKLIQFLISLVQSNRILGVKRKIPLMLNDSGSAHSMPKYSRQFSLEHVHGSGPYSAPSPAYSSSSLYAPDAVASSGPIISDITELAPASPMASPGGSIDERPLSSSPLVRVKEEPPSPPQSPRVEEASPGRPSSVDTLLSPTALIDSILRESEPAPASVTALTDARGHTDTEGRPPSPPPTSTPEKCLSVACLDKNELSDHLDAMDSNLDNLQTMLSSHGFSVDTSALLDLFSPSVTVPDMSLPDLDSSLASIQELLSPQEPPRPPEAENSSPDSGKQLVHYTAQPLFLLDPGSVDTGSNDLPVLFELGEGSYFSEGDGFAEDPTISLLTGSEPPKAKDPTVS
Sequence of ELF1 (P32519 whole entry): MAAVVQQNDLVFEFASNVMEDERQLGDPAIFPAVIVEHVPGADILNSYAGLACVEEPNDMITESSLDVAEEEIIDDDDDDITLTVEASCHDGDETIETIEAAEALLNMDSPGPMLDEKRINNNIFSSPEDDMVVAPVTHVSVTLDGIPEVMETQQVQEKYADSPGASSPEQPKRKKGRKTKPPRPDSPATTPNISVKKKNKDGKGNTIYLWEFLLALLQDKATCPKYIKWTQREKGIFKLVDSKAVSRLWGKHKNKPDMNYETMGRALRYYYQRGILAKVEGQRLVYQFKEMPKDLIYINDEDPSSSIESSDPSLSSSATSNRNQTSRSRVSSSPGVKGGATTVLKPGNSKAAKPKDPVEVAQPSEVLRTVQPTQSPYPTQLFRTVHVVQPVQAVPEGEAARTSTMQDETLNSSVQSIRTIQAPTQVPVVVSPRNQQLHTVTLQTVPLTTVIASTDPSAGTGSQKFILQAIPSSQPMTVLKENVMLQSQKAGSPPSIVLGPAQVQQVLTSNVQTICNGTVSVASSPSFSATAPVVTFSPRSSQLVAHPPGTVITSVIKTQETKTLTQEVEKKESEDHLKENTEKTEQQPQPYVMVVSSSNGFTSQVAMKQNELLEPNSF
Sequence of ELF4 (Q99607 whole entry): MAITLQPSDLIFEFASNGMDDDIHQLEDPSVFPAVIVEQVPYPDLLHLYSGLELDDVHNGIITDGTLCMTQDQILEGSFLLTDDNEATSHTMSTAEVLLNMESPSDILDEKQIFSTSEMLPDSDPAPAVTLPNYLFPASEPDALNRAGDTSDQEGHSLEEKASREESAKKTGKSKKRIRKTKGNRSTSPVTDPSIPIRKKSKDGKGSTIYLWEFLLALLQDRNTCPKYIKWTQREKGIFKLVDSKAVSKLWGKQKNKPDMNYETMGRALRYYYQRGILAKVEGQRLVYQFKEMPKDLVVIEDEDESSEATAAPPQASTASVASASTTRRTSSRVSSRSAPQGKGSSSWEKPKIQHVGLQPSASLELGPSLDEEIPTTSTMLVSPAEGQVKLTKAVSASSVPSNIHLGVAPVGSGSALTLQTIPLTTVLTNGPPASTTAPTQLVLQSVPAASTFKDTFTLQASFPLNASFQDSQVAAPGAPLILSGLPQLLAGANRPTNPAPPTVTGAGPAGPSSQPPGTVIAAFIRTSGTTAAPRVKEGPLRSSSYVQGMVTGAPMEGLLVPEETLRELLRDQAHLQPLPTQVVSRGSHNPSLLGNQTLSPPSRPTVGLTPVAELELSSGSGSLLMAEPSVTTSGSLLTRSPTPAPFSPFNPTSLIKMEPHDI
Sequence of CRX (O43186 whole entry): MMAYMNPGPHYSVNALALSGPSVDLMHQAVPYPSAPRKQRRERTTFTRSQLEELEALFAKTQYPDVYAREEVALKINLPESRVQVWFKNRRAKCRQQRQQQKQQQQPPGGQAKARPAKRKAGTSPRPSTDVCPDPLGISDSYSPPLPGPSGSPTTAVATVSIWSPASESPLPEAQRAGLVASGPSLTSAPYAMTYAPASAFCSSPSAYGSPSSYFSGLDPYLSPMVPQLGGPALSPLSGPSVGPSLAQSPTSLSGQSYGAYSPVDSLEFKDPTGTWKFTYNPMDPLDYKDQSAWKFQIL
Sequence of SPIB (Q01892 whole entry): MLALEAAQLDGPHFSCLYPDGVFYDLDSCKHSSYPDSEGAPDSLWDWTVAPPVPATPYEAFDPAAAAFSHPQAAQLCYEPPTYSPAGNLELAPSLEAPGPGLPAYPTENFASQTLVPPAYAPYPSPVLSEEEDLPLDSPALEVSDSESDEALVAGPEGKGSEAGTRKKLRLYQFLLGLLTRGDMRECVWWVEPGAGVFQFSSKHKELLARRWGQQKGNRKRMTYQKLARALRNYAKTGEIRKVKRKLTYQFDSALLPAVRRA
Sequence of ETV5 (P41161 whole entry): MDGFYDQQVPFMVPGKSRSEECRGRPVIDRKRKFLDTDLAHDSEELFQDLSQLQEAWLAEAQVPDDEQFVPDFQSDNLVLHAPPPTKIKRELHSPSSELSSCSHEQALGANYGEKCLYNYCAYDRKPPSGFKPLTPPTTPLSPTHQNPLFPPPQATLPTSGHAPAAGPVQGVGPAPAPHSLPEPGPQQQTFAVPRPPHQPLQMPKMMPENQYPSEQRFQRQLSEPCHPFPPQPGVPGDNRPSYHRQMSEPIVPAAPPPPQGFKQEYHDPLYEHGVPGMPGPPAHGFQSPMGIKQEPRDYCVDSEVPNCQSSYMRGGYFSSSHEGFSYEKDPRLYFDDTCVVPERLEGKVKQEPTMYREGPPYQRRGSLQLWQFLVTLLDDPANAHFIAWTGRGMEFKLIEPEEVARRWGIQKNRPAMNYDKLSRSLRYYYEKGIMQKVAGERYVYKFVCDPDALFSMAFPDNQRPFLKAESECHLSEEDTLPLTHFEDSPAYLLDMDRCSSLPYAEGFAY

Question: Which results are given for CCTTTT?
Answer: binding signal (FLI1): 1.49 fold enrichment (6-mer frequency, TF over GST control); binding signal (ELK1): 1.46 fold enrichment (6-mer frequency, TF over GST control); binding signal (GABPA): 1.46 fold enrichment (6-mer frequency, TF over GST control); binding signal (ERG): 1.56 fold enrichment (6-mer frequency, TF over GST control); binding signal (ELF1): 1.52 fold enrichment (6-mer frequency, TF over GST control); binding signal (EHF): 1.49 fold enrichment (6-mer frequency, TF over GST control); binding signal (SPI1): 2.05 fold enrichment (6-mer frequency, TF over GST control); binding signal (SPIB): 1.67 fold enrichment (6-mer frequency, TF over GST control); binding signal (ELK3): 1.64 fold enrichment (6-mer frequency, TF over GST control); binding signal (FEV): 1.68 fold enrichment (6-mer frequency, TF over GST control); binding signal (ETV5): 1.56 fold enrichment (6-mer frequency, TF over GST control); binding signal (HSF1): 1.37 fold enrichment (6-mer frequency, TF over GST control); binding signal (SPIC): 1.83 fold enrichment (6-mer frequency, TF over GST control); binding signal (ELF4): 1.64 fold enrichment (6-mer frequency, TF over GST control); binding signal (ELK4): 1.58 fold enrichment (6-mer frequency, TF over GST control); binding signal (ETV2): 1.38 fold enrichment (6-mer frequency, TF over GST control); binding signal (ELF3): 1.68 fold enrichment (6-mer frequency, TF over GST control); binding signal (CRX): 1.36 fold enrichment (6-mer frequency, TF over GST control); binding signal (ETV1): 1.6 fold enrichment (6-mer frequency, TF over GST control)
